Source: PubChem
D1 antag = antagonists of human D1 dopamine receptor; P21728; HEK293 TREx D1 cells, calcium flux, dopamine EC80; stronger effect = lower value; activity change, negative = inhibition, % at 10 µM; 360,000 compounds, 3.2% hits; in the data active = activity change below about -30%
Target sequence (P21728 whole entry, looked up): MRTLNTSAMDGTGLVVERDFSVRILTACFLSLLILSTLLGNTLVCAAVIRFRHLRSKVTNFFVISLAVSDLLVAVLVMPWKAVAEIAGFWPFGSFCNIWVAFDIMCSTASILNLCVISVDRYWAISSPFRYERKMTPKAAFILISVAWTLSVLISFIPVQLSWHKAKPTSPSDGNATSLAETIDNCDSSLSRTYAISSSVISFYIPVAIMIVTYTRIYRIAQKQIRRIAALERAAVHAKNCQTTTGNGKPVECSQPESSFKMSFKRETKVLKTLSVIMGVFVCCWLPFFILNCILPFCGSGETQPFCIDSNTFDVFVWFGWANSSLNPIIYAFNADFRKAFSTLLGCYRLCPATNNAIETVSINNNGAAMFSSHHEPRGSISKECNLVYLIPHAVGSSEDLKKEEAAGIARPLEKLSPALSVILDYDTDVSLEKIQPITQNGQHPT
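Tetracycline-induced HEK293 T-REx cells with force-coupled D1 receptor were loaded with a no-wash calcium dye. Compound was added after a 10 s baseline and read kinetically for 180 s; EC80 dopamine was then added and calcium flux followed another 180 s.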
TRHR enhancer-1 = TRH receptor (human) allosteric enhancement; AID 493056; 360,000 compounds, 0.66% hits; P34981; enhancement, % at 2 µM; TRHR cells, fluo-8 calcium fluorescence, EC20 TRH enhancement; in the data active = enhancement above about 30%
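TRHR-expressing cells loaded with fluo-8 calcium dye were read kinetically (ex 480/em 530) during compound addition, then stimulated with an EC20 of TRH (10 nM final). Enhancement of the Gq-mediated intracellular calcium response was scored.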
TRHR agonist-1 = activates the human TRH receptor; P34981; TRHR cells, calcium flux fluo-8, FDSS agonist mode; activation, % at 2 µM; 360,000 compounds, 0.18% hits; in the data active = activation above about 30%
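Agonist-mode FDSS calcium read (Ex 480/Em 530, 1 s cycles) in 1536-well TRHR cells with fluo-8 dye, after 10-cycle baseline and 23 nL compound addition; TRH at EC20 (10 nM final) added afterwards for the enhancer phase.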
D1 agonist = agonists of human D1 dopamine receptor; P21728; HEK293 T-REx D1 cells, calcium flux, agonist mode; activation, % at 2 µM; 360,000 compounds, 1% hits; AID 504660; in the data active = activation above about 30%
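Agonism was scored from calcium flux recorded over 180 s (1 read/s) after pintool compound addition, following a 10-cycle baseline. Cells were inducible force-coupled HEK293 TREx D1, plated overnight at 30 C and loaded with no-wash calcium dye.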
D1 potentiator = enhances dopamine response at the human D1 receptor; potentiation, % at 10 µM; P21728; 360,000 compounds, 0.036% hits; HEK293 TREx D1 cells, calcium flux, dopamine EC20 potentiation; in the data active = potentiation above about 30%
TRHR enhancer-2 = human TRH receptor allosteric enhancement confirmation. TRH receptor cell assay, enhancer confirmation qHTS. shares compounds with TRHR enhancer-1. activity change, negative = inhibition, % at 46.1 µM. 970 tested, under 10 active;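 also: compound effect scored on response to added TRH at EC20 of 10 nM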
TRHR agonist-2 = confirmation of human TRH receptor agonists. TRHR-expressing cells, agonist activation read-out. AID 493078. Potency, µM (titrated, usually from 46.1 µM), actives largely listed as activators. shares compounds with TRHR enhancer-1. 970 compounds, 8% hits; also: nearly all actives have a fitted effect of over 75% in size
Of the large screens only hits and unclear results are named; the others gave an inactive call (follow-up assays come after a bar, where shown); ! = not confirmed by another sample. An excerpt weighted towards active compounds, which were near 4.6% of everything screened. Unless noted, calls follow the shape of the dose curve; as a rule, active = well fitted curve in the direction sought with a large enough effect; inconclusive = small, poorly fitted or top-dose-only effect, or another doubt; inactive = no such curve, though single readings can be large; an effect the other way counts as inactive or inconclusive.

Fc1ccc(-c2cc(-c3ccc(F)cc3)c3c(n2)-c2cc(F)ccc2OC3)cc1	none
COc1ccc(-n2nc3c(N4CCC(C(=O)NCCc5ccccc5C)CC4)nnc(C)c3c2C)cc1	none
O=C(COc1ccc(C(=O)c2ccccc2)cc1)NC1CCCCCC1	none
Cc1ccc(S(=O)(=O)N(CC(O)Cn2c3ccccc3c3ccccc32)c2cccc(C(=O)NCCO)c2)cc1 (stereo unspecified)	none
CCOC(=O)CN1C(=O)S/C(=C/C=C/c2ccc(N(C)C)cc2)C1=O	TRHR agonist-1 32.4, D1 agonist 105.0 | TRHR enhancer-2 inactive | TRHR agonist-2 inconclusive
CCOc1ccc(Cn2c(CNS(=O)(=O)c3ccc(C(C)(C)C)cc3)nc3cccnc32)cc1	none
O=C(O)CC(NC(=O)CC(c1ccccc1)c1ccccc1)c1cccc([N+](=O)[O-])c1 (stereo unspecified)	none
CCC(=O)N1CCc2cc(Br)cc(S(=O)(=O)CCC(=O)N3CCN(c4ccccc4OC)CC3)c21	none
COc1ccc(CCNC(=O)CCCn2nc(C)c3sc4ccccc4c3c2=O)c(OC)c1	none
O=C(CSC(=S)N1CCCCC1)N1N=CCC1c1ccccc1 (stereo unspecified)	TRHR enhancer-1 53 (no result: D1 antag) | TRHR enhancer-2 inactive | TRHR agonist-2 inactive
CC(C)(C)[C@@H]1C=C(C(N)=O)O[C@H](OCc2ccc(CO)cc2)C1	none
Nc1c(S(=O)(=O)c2ccccc2)c2nc3ccccc3nc2n1CCN1CCOCC1	none
Cc1nc2ccc(C(=O)Nc3ccccc3Cl)cc2s1	TRHR enhancer-1 51 | TRHR enhancer-2 inactive | TRHR agonist-2 inactive
COc1cccc(-c2cc(C(=O)Nc3ccc(OC)c(OC)c3)no2)c1	none | TRHR enhancer-2 inactive | TRHR agonist-2 inactive
Cc1cc(C)n(-c2nc3ccccc3nc2Nc2cccc(C(=O)NCCc3ccccc3)c2)n1	none
N#C/C(=C(/O)c1ccc(Cl)cc1)c1nc2ccccc2[nH]1	none
NS(=O)(=O)c1ccc(CCNC(=O)C2CCC(Cn3c(=S)[nH]c4ccccc4c3=O)CC2)cc1 (stereo unspecified)	TRHR enhancer-1 41.0 | TRHR enhancer-2 inactive | TRHR agonist-2 inactive
CCOc1ccc(NCc2cccn2-c2nnc(N3CCC(C(=O)NCCc4ccc(OCC)c(OCC)c4)CC3)s2)cc1	none
CN1CCN(S(=O)(=O)c2cccc(C(=O)Oc3ccc(C(C)(C)C)cc3)c2)CC1	D1 antag -30.2, TRHR enhancer-1 50.2 | TRHR enhancer-2 inactive | TRHR agonist-2 inactive
COC(=O)c1ccc(N2CCN(C(C)=O)CC2)c(NC(=O)COc2ccccc2C)c1	none
CN(c1ccccc1)S(=O)(=O)c1cccc(NC(=O)CCNC(=O)c2ccc(Cl)cc2)c1	none
O=C(N/N=C/c1sc2ccccc2c1O)c1ccccc1	TRHR agonist-1 38, D1 agonist 60 | TRHR enhancer-2 inactive | TRHR agonist-2 21µM
CCOC(=O)C1CCN(C(c2ccc(OCC)cc2)c2c(O)cc(C)n(CCOC)c2=O)CC1 (stereo unspecified)	none
Cc1ccc(NC(=O)CCC(=O)N2CCSc3ccccc32)cc1	none
Cn1nc(C(=O)Nc2nc3ccc(S(C)(=O)=O)cc3s2)ccc1=O	TRHR enhancer-1 45.1 (no result: D1 antag) | TRHR enhancer-2 inactive | TRHR agonist-2 inactive
O=C(O)C1=C[C@@H](c2csc3ccccc23)C[C@@H](OCCCCO)O1	TRHR enhancer-1 49.0 | TRHR enhancer-2 inactive | TRHR agonist-2 inactive
Cc1ccc(CNC(=O)C2CCCN2S(=O)(=O)c2ccc(F)cc2)cc1 (stereo unspecified)	TRHR enhancer-1 47 | TRHR enhancer-2 inactive | TRHR agonist-2 inactive
Cc1ccc2oc(C(=O)Nc3ccc(S(=O)(=O)Nc4nccc(C)n4)cc3)cc(=O)c2c1	none
COc1ccc(Cn2nnnc2CN(CCCN2CCOCC2)Cc2cc3cc(OC)ccc3[nH]c2=O)cc1	TRHR enhancer-1 42.8 | TRHR enhancer-2 inactive | TRHR agonist-2 inactive
COCCNC(=S)N1CCN(c2nc(-c3ccccc3)cs2)CC1	none
Cc1cc(C)cc(NC(=O)C(CC(C)C)NC(=O)C2CCCCC2)c1 (stereo unspecified)	none
CC(C)[C@H](NC(=O)c1c(F)cccc1F)C(=O)OCC(=O)NC(=O)NC1CCCC1	TRHR enhancer-1 55 | TRHR enhancer-2 inactive | TRHR agonist-2 inactive
CC(C)CSc1oc(-c2ccco2)nc1S(=O)(=O)c1ccc(Br)cc1	none
CC(=O)Nc1cccc(NC(=O)c2c(-c3ccccc3)c(-c3ccccc3)nn(C)c2=O)c1	none
CCc1ccc(S(=O)(=O)c2nnn3c2nc(NCc2cccs2)c2sccc23)cc1	none
CC(C)c1ccccc1N=C1SCCN1C1CCS(=O)(=O)C1 (stereo unspecified)	TRHR enhancer-1 69.9 | TRHR enhancer-2 inactive | TRHR agonist-2 inconclusive
CCOC(=O)c1cc(-c2csc(-c3ccc(C(C)(C)C)cc3)n2)on1	TRHR enhancer-1 44 | TRHR enhancer-2 inactive | TRHR agonist-2 inactive
COc1ccc(C(=O)C2CCN(C(=O)c3ccco3)CC2)cc1	D1 antag -40, TRHR enhancer-1 49 | TRHR enhancer-2 inconclusive | TRHR agonist-2 inactive
CCc1noc(C)c1C(=O)Nc1nc2c(C)cccc2s1	TRHR enhancer-1 56 | TRHR enhancer-2 inactive | TRHR agonist-2 inactive
Cc1ccc(Cl)cc1N(C)C(=O)c1sc2nc3n(c(=O)c2c1C)CCCC3	none
CCc1ccc(CN(C)Cc2nc(-c3cccc(Cl)c3)no2)nc1	TRHR enhancer-1 47.7 | TRHR enhancer-2 inactive | TRHR agonist-2 inactive
COC(=O)c1ccc(NC(=O)CC2C(=O)N(c3ccccc3)C(=O)N2Cc2ccco2)cc1 (stereo unspecified)	none
Cc1ccc2c(c1)c(Sc1ccccc1)c(CC(=O)O)n2C	TRHR agonist-1 99.0 | TRHR enhancer-2 inactive | TRHR agonist-2 inactive
CCC1CCCCN1CCCNC(=O)c1cn(CC)c2ccc(S(=O)(=O)N3CCc4ccccc4C3)cc2c1=O (stereo unspecified)	TRHR enhancer-1 51.1 | TRHR enhancer-2 inactive | TRHR agonist-2 inactive
COc1ccc(-c2nc3cc(C)ccn3c2NC(=O)c2c(F)cccc2Cl)cc1	TRHR enhancer-1 56 | TRHR enhancer-2 inconclusive | TRHR agonist-2 inactive
Cc1ccc2cc(COC(=O)C3CCCO3)c(=O)[nH]c2c1 (stereo unspecified)	TRHR enhancer-1 45 | TRHR enhancer-2 inactive | TRHR agonist-2 inactive
COc1cccc(C(=O)N2CCCCC2CCN2CCCCC2)c1 (stereo unspecified)	none
Cc1nn(C)cc1S(=O)(=O)Nc1ncccn1	TRHR enhancer-1 41.3 | TRHR enhancer-2 inactive | TRHR agonist-2 inactive
Cc1cc2oc(C(=O)Nc3c(C)n(C)n(-c4ccccc4)c3=O)c(C)c2cc1C	none
O=Cc1ccc(OCc2ccc3c(c2)OCO3)cc1	none | TRHR enhancer-2 inactive | TRHR agonist-2 inactive
Nc1ncnc(Nc2ccc(F)c(Cl)c2)n1	TRHR enhancer-1 45.0 | TRHR enhancer-2 inactive | TRHR agonist-2 inactive
Clc1ccc(OCCNCCc2ccccc2)cc1	TRHR enhancer-1 43 | TRHR enhancer-2 inactive | TRHR agonist-2 inactive
